Test results taken from PubChem BioAssay AID504850 (National Center for Advancing Translational Sciences (NCATS), 2011).
About 1,200 (52%) of roughly 2,300 compounds were called active. Roughly 34% stayed inconclusive and do not appear here. Calls follow the shape of the dose curve; as a rule, active = well fitted inhibition curve with a large enough effect; inconclusive = small, poorly fitted or top-dose-only effect, or effect the other way; inactive = no such curve, though single readings can be large or run the other way. So high a share suggests a set chosen from earlier hits. Some of the results follow.

Test: Confirmation screen for delayed death inhibitors of the malarial parasite plastid, 48 hour incubation; also: nearly all actives have a fitted effect of over 65% in size
Settings: P. falciparum-infected erythrocytes, luciferase growth; series mostly up to 28.7 µM; activity change, negative = inhibition: at the top concentration
Method in brief: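 Erythrocytes infected with luciferase-expressing P. falciparum (2% hematocrit, 0.1% parasitemia) incubated with compounds 48 hours at 37 C, 5% CO2, in RPMI/Albumax. Growth inhibition scored as reduced luminescence after detection reagent.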
% is scaled to controls: 0 for no effect and ±100 for the full control effect; potency is read from the fitted curve at half-maximal effect.

| SMILES | activity change, negative = inhibition | Potency |
| --- | --- | --- |
| CCCCOc1ccc(N2C(N)=NC(N)=NC23CCCCC3)cc1 |  | 2 µM (active) |
| CCN(CC)c1ccc(/C=N/Nc2nc3ccccc3[nH]2)cc1 |  | 2.82 µM (active) |
| O=C(NC1CCCCC1)C(c1ccncc1)N(Cc1ccccc1)C(=O)c1ccc(-c2ccccc2)[nH]1 (configuration not stated) |  | 4.47 µM (active) |
| CCOc1ccccc1NC(=O)C(CC)Sc1nc2ccsc2c(=O)n1CCC(=O)O (configuration not stated) |  | 12.6 µM (active) |
| Cc1ccc(C)c(N(CC(=O)Nc2cc(Cl)ccc2Oc2ccccc2)S(C)(=O)=O)c1 |  | 11.2 µM (active) |
| COc1ccccc1Nc1nnc(SCc2cc(=O)n3ccsc3n2)s1 |  | 12.6 µM (active) |
| Cn1nnnc1Sc1ncnc2scc(-c3ccc[nH]3)c12 |  | 12.6 µM (active) |
| CCOC(=O)c1sc(NC(=O)CSc2ncccn2)nc1C | -42.1% (inactive) |  |
| COc1cccc(NC(=O)CSc2nc3n[nH]c(C)c3c(=N)n2-c2cccc(OC)c2)c1 |  | 7.94 µM (active) |
| CCCCCCCn1c(=O)c(C(=O)OC)c(N)c2ccccc21 |  | 12.6 µM (active) |
| COC(=O)c1ccc(COc2ccccc2/C=N/O)o1 | -21.8% (inactive) |  |
| Cc1cc(C)c(NC(=O)c2cccc3c2C(=O)N(C2CCCCC2)C3)c(C)c1 |  | 10 µM (active) |
| O=C(c1[nH]ncc1-c1cccc(Br)c1)C1CO1 (configuration not stated) |  | 12.6 µM (active) |
| O=C(COc1ccc(Cl)cc1)Nc1cc(S(=O)(=O)N2CCCCC2)ccc1N1CCCCC1 |  | 5.62 µM (active) |
| O=C(NNc1c2ccccc2nc2ccccc12)C(O)c1ccccc1 (configuration not stated) |  | 12.6 µM (active) |
| Cc1sc2nc(C3CC3)nc(SCC(=O)N3c4ccccc4CC3C)c2c1C (configuration not stated) |  | 14.1 µM (active) |
| CCOc1ccc(S(=O)(=O)Nc2cc(S(=O)(=O)N(CC)CC)ccc2N2CCCC2)cc1 |  | 2.51 µM (active) |
| COC(=O)C(=Cc1ccccc1[N+](=O)[O-])C(=O)OC |  | 4.47 µM (active) |
| Fc1ccc(CSc2nncn2NCc2ccc3c(c2)OCO3)cc1 | -19.1% (inactive) |  |
| Cc1ccccc1NC(=O)Cc1nnc(SCC(=O)NC2CCCCC2)n1C | -9.87% (inactive) |  |
| CCn1c(/C=C/N(C(C)=O)c2ccccc2)[n+](CC)c2ccc(Cl)cc21 |  | 2.82 µM (active) |

| SMILES | activity change, negative = inhibition | Potency |
| --- | --- | --- |
| CCN1CCN(c2ncnc3c2c(-c2ccccc2)cn3-c2ccc(F)cc2)CC1 |  | 12.6 µM (active) |
| Cc1ccc(Nc2cc(C)c3ccc(O)cc3n2)cc1C |  | 0.224 µM (active) |
| O=C(O)c1ccccc1NS(=O)(=O)c1cccc(-n2sc3ccccc3c2=O)c1 |  | 15.8 µM (active) |
| OC1CCN(c2c3c(nc4cc(-c5ccc(Cl)cc5)nn24)CCC3)CC1 |  | 7.08 µM (active) |
| C[C@H]1CN=C2N(CCNC(=O)CCC3CCCCC3)[C@H](Cc3ccc(O)cc3)CN21 |  | 11.2 µM (active) |
| COc1cccc(C2=CC(=O)C[C@H](c3ccc(F)cc3)C2)c1OC | -27.1% (inactive) |  |
| O=C1NC(NS(=O)(=O)c2ccc(Cl)cc2)(C(F)(F)F)C(=O)N1Cc1cccnc1 (configuration not stated) | -27.7% (inactive) |  |
| COc1cccc(CN2CCN(c3nc4nonc4nc3N3CCCCC3)CC2=O)c1 |  | 10 µM (active) |
| CCN1CCC(Nc2ccnc3cc(Cl)ccc23)CC1 |  | 0.126 µM (active) |
| Cc1ccc(-c2cc(=O)c3ccc(F)cc3[nH]2)cc1 |  | 5.01 µM (active) |
| Cc1ccc(/C=C/c2ccc(N(C)C)cc2)[n+](C)c1 |  | 1.26 µM (active) |
| CCCN1CCc2c(sc3nc(SCC)n(-c4ccc(OC)cc4)c(=O)c23)C1 |  | 1.26 µM (active) |
| CC(C)Cc1ccc(CN2CCCC(NC(=O)CCn3cnnn3)C2)cc1 (configuration not stated) | -7.89% (inactive) |  |
| Cc1nnsc1C(=O)Nc1ccccc1 | 14.9% (inactive) |  |
| Cc1[nH]c(=O)c(C(=O)/C=C/c2ccccc2F)c2c1CCCC2 |  | 7.08 µM (active) |
| CSc1c[n+]2c(n1C)CCC2 | 4.49% (inactive) |  |
| CC(C)C[C@H](NC(=O)c1nc[nH]c1C(=O)N1CCN(C(=O)OC(C)(C)C)CC1)C(=O)OC(C)(C)C |  | 11.2 µM (active) |
| CC(C)C1N=C(c2ccc3c(c2)OCO3)CC(c2ccccc2O)N1 (configuration not stated) |  | 12.6 µM (active) |
| CC(C)N1CCC2(CC1)N=C(c1ccc3c(c1)OCO3)CC(c1cc(Cl)ccc1O)N2 (configuration not stated) |  | 2.82 µM (active) |
| Cc1ccc(OCC(=O)Nn2cnnc2)c(Br)c1 | 2.15% (inactive) |  |
| Cc1onc(-c2ccccc2Cl)c1C(=O)N1CC(C)CC(C)C1 (configuration not stated) | -22.2% (inactive) |  |

| SMILES | activity change, negative = inhibition | Potency |
| --- | --- | --- |
| Cn1c(=O)n(C)c2cc(NC(=O)CCl)ccc21 |  | 2.24 µM (active) |
| NC(=O)CC(NC(=O)Cc1ccc(Br)cc1)c1ccc(NC2CC3CCC2C3)c([N+](=O)[O-])c1 (configuration not stated) |  | 15.8 µM (active) |
| Cc1c(Cl)ccc2c(C(=O)O)cc(-c3ccccc3)nc12 | 13.9% (inactive) |  |
| CN(C)c1ccc(CNc2ncnc3sccc23)cc1 | -16% (inactive) |  |
| CC(=O)N1CCSc2ccc(S(=O)(=O)Nc3ccc(C)cc3)cc21 |  | 10 µM (active) |
| CCOC(=O)N1C/C(=C\c2ccccc2)C(=O)/C(=C/c2ccccc2)C1 |  | 6.31 µM (active) |
| O=C(Nc1ccccc1SCC1CSc2nc3ccccc3c(=O)n21)c1cccc(Cl)c1 (configuration not stated) |  | 11.2 µM (active) |
| COc1ccc(C)cc1S(=O)(=O)N1CCN(S(=O)(=O)c2cc(C(=O)O)ccc2C)CC1 |  | 11.2 µM (active) |
| COc1ccc(-c2oc3ncn(Cc4ccco4)c(=N)c3c2-c2ccc(OC)cc2)cc1 |  | 7.94 µM (active) |
| O=C1C2CCCN2C(c2ccccc2)N1c1nccs1 (configuration not stated) | -20.9% (inactive) |  |
| CS(=O)(=O)c1ccc(-c2nnc(NC(=O)c3ccc(S(=O)(=O)N4CCCC4)cc3)o2)cc1 |  | 14.1 µM (active) |
| CC(=O)N1c2ccc(S(=O)(=O)NCCC(=O)NC3CCCC(C)C3C)cc2CC1C (configuration not stated) |  | 15.8 µM (active) |
| CC(C)NS(=O)(=O)c1ccc(NC(=S)NC(=O)c2ccc(-c3ccccc3)cc2)cc1 |  | 5.01 µM (active) |
| COc1ccccc1-c1cc(C(=O)N/N=C/c2ccc(C)s2)c2ccccc2n1 |  | 5.62 µM (active) |
| CC(C)N(c1ccccc1)c1ccc(NC(=O)CCl)cc1 |  | 11.2 µM (active) |
| COc1ccc(CN2CCN(C(=O)CCC(=O)Nc3nnc(C4CCCCC4)s3)CC2)cc1F |  | 12.6 µM (active) |
| COc1cccc2sc(Nc3nnc(-c4ccc(F)cc4)o3)nc12 |  | 7.08 µM (active) |
| O=C(Cc1cccs1)NCCc1ccc(Cl)cc1 |  | 4.47 µM (active) |
| O=C(/C=C/c1ccccc1Cl)c1ccccc(=O)c1O |  | 10 µM (active) |
| O=C(c1ccc(S(=O)(=O)Cc2cc(F)ccc2F)c([N+](=O)[O-])c1)N1CCCC1 |  | 12.6 µM (active) |
